Results filed as inconclusive are left out. Unmarked numbers belong to inactive results. Active and inactive are the calls of the source. Calls come from the whole dose curve; as a rule, active = well fitted cell-killing curve with a large enough effect in the repeat runs; inconclusive = weak or mixed curves, or effect the other way; inactive = flat fitted curve, though single readings scatter.
% is set by controls: 0 for no effect and ±100 for the full control effect; potency is the fitted concentration of half-maximal effect.

A short description of the assay: cAMP Responsive Elements (CRE) small molecule antagonists, cell-based qHTS assay: qHTS cell viability counter screen (AID 2060913). Note: nearly all actives have a fitted effect of over 40% in size. The settings on record: CRE-bla HEK293T viability, CellTiter-Glo luminescence, 5 h; series mostly up to 92.4 µM; viability change, negative = cytotoxic: at the top concentration. From the text:
U.S. Tox21 Program National Center for Advancing Translational Sciences [NCATS] Division of Preclinical Innovation [DPI] U.S. Environmental Protection Agency [EPA] National Institutes of Environmental Health Sciences [NIEHS] National Toxicology Program [NTP] U.S. Food and Drug Administration [FDA] Tox21 Assay Overview: CREB (cyclic-AMP Responsive Element Binding Protein) is a cellular transcription factor. It binds to certain DNA sequences called cAMP Responsive Elements (CRE) and regulates the transcription of the genes. […] This cell line can be used to find agonists/antagonists of the cyclic AMP signaling pathway. The activation of the report gene under culture conditions can be detected by fluorescence intensity. This cell line has been used to screen the Tox21 10K compound library to identify agonists that induce oxidative stress. The cytotoxicity of the Tox21 compound library against the CRE-bla cell line was tested in parallel by measuring the cell viability using CellTiter-Glo assay (Promega, Madison, WI) in the same wells.
Tox21 Assay Protocol Summary: CRE-bla Hek 293T cells were suspended in assay medium (DMEM containing 10% dialyzed FBS, 0.1 mM NEAA, 1 mM sodium pyruvate and 25 mM HEPES) and dispensed at 2,000 cells/4 uL /well into 1536-well black wall/clear bottom plates using a Multidrop Combi (ThermoFisher Scientific, Waltham, MA) dispenser. After the assay plates were incubated at 37 C/5% CO2 for 18 hrs, 23 nL of compounds dissolved in DMSO, positive controls or DMSO only was transferred to the assay plate by a pintool workstation (Kalypsys, San Diego, CA), followed by addition of 1 uL of 1.25uM NKH477 (0.25 uM as final concentration) in assay medium using a Flying Reagent Dispenser (Aurora Discovery, San Diego, CA). The plates were incubated at 37 C and 5% CO2 for 3 hrs. Then 1 uL of LiveBLAzer B/G FRET substrate (Invitrogen, Carlsbad, CA) was added to each well using Bioraptr Flying Reagent Dispenser (FRD, Aurora Discovery, San Diego, CA). The plates were incubated at room temperature for 2 h, then fluorescence intensities were measured using an Envision plate reader (PerkinElmer, Shelton, CT) at Excitation 405nm, Emission 460nm and 530nm. The % activity was determined from the ratio of 460nm/530nm. For cell viability readout that measures cytotoxicity, 4 uL /well of CellTiter-Glo reagent was added into the assay plates using Bioraptr FRD. After 30 min incubation at room temperature, the luminescence intensity in the assay plates was measured using a ViewLux (PerkinElmer, Shelton, CT) plate reader.
For `CC1=C2C[C@H]3[C@@H](CC=C4C[C@@H](O)CC[C@@]43C)[C@@H]2CC[C@]12O[C@@H]1C[C@H](C)CN[C@H]1[C@H]2C`, the “viability change, negative = cytotoxic” value was 1.22% [at 42.5 µM]. As to `CC[N+](CC)(CC)CC`, the Potency result is “inactive”. With `O=C1c2ccccc2C(=O)C1C(=O)C(c1ccccc1)c1ccc(Cl)cc1` (stereo not given), the “viability change, negative = cytotoxic” value is -15%. The same measure, in the same setting: in the case of `CN(CCCC(O)c1cccnc1)N=O` (stereo not given) it was -3.94%. Same read-out and setting: as for `CCOC(=O)C(Cl)Cc1cc(-n2nc(C)n(C(F)F)c2=O)c(F)cc1Cl` (stereo not given), the figure is 11.8%; as for `COP(=O)(OC)O/C(C)=C/C(=O)N(C)C`, 1.86%.

Turning to `C1CN2CCN1CC2`, the Potency result is “inactive”.

For `COc1ccc(C=O)cc1OC`, the Potency result was “inactive”. Turning to `Clc1ccc(C2(Cn3cncn3)CC(Br)CO2)c(Cl)c1` (stereo not given), the “viability change, negative = cytotoxic” value is -7.27%. Same read-out and setting: as for `COCc1cnc(C2=NC(C)(C(C)C)C(=O)N2)c(C(=O)O)c1` (stereo not given), the figure is 9.19%. Regarding `c1ccc(Nc2ccc(Nc3ccccc3)cc2)cc1`, the “viability change, negative = cytotoxic” value is -5.39%. Consider `O=Cc1ccco1`, for which the Potency result is “inactive”. On the same count and under the same terms, as for `OC[C@@H](O)[C@H]1O[C@@H]2O[C@H](C(Cl)(Cl)Cl)O[C@@H]2[C@H]1O`, the entry is “inactive”. As for `C[C@]12CC[C@H]3[C@@H](CCC4=CC(=O)CC[C@@]43C)[C@@H]1CC[C@@H]2O`, the “viability change, negative = cytotoxic” value was -4.48%.

Regarding `CCC(Br)(CC)C(=O)NC(N)=O`, the “viability change, negative = cytotoxic” value was 0.677%.

Regarding `O=C(O)c1cccc(Cl)c1`, the “viability change, negative = cytotoxic” value was 3.39%. Same read-out and setting: in the case of `O=C(CCl)C(Cl)Cl` it was 2.64%. In the case of `C1CCC(C2CCCCC2)CC1`, the “viability change, negative = cytotoxic” value was -5.08%. For the molecule `ClC(Cl)=C(c1ccc(Cl)cc1)c1ccc(Cl)cc1`, the Potency entry was “inactive”. `CNC(=O)CSP(=O)(OC)OC`: the “viability change, negative = cytotoxic” value was -4.71%. Still for that read-out and setting: as for `COC(=O)[C@@H](N)CCCN/C(N)=N/[N+](=O)[O-]`, the figure is 4.59% [at 42.5 µM]. On the same count and under the same terms, in the case of `c1ccc(N=NNc2ccccc2)cc1` it was 5.34%. Take `CCCCOP(=O)(CCCC)OCCCC`: the “viability change, negative = cytotoxic” value was -4.04%. Take `Brc1ccc(Oc2cc(Br)c(Br)cc2Br)c(Br)c1`: the Potency entry is “inactive”. Same read-out and setting: in the case of `CC(=O)[O][Pb]([c]1ccccc1)([c]1ccccc1)[c]1ccccc1` it was 18 µM (active); in that of `COP(=S)(OC)SCN1C(=O)c2ccccc2C1=O`, “inactive”.

On to `CNC(=O)/C=C(\C)OP(=O)(OC)OC`, for which the “viability change, negative = cytotoxic” value is 0.218%. Still for that read-out and setting: in the case of `C[C@H]1CNCCc2ccc(Cl)cc21` it was 5.34% [at 42.5 µM]; in that of `BrCc1ccc(Br)cc1`, -9.24%; in that of `C=C(Cl)CCl`, -1.31%. On to `CCCCOCC1CO1` (stereo not given), for which the Potency entry was “inactive”.

As to `O=S(=O)(Oc1ccc(Cl)cc1)c1ccc(Cl)cc1`, the “viability change, negative = cytotoxic” value is -1.66%. The same measure, in the same setting: in the case of `O=[N+]([O-])c1ccccc1CCl` it was -10.5%; in that of `O=C1CN=C(c2ccccc2)c2cc(Cl)ccc2N1CC1CC1`, 6.54%. Take `Nc1cnn(-c2ccccc2)c(=O)c1Cl`: the “viability change, negative = cytotoxic” value was -2.42%.

Turning to `CCCCN=C=O`, the “viability change, negative = cytotoxic” value is 4.25%. Still for that read-out and setting: in the case of `Clc1ccccc1` it was -11.6%. Regarding `COS(=O)(=O)OC`, the Potency entry is “inactive”.

For the molecule `COP(=S)(NC(C)C)Oc1ccc(C)cc1[N+](=O)[O-]` (stereo not given), the “viability change, negative = cytotoxic” value is -18.5%. As to `c1ccc2sc(SNC3CCCCC3)nc2c1`, the Potency result is “inactive”.

(Values after PubChem BioAssay (Tox21).)
